The values that follow come from article PMC5540273 (PLoS ONE, 2017).

“And” between values parts separate entries of the source, which are not always exact repeats. Identical values can stand only once. Like-named read-outs stand apart in the source and are kept apart here.

Some test systems named below: GRK7; GSK3A; GSK3B; HCK; HIPK1; HIPK2; HIPK3; HIPK4; HPK1; HUNK; ICK; IGF1R; INSRR; INSR; IRAK1; IRAK3.
Common to all, as to details: n = 1
For a further assay, the system named is T1, HASPIN.
T1 construct: gene GSG2

In the next assay the test system is T2, IKK-alpha.
T2 construct: gene CHUK

A further assay concerns T3, IKK-beta.
T3 construct: gene IKBKB

The next assay deals with T4, IKK-epsilon.
T4 construct: gene IKBKE

[1] abbreviates: concentration: 1 μM, replicates: in singlicate.
[2] abbreviates: concentration: 1 μM,replicates: in singlicate, 1 µM.
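Also: KINOMEscan kinase panel screen.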

Turning to `Cn1cncc1-c1ccc2ncnc(Nc3ccc(OCc4ccccc4)cc3)c2c1` [GW320571], the “%Inh” value was determined as 0% in the assay on GRK7 (setting [1]); 0% in the assay with GSK3A (setting [1]); 4% in the assay on GSK3B (setting [1]); 10% in the assay with HASPIN (setting [1]); 0% with HCK (setting [1]); 41% in the assay on HIPK1 (setting [1]). The “%Inh” value in the assay with HIPK2 (setting [1]) is given as 49%; in the assay on HIPK3 (setting [1]), 51%; in the assay on HIPK4 (setting [1]), 13%; with HPK1 (setting [1]), 32%; in the assay with HUNK (setting [1]) it was 0%; in the assay with ICK (setting [1]), 0%. The “%Inh” value with IGF1R (setting [1]) is reported as 24%; in the assay with IKK-alpha (setting [1]), 0%; with IKK-beta (setting [1]), 0%; in the assay with IKK-epsilon (setting [1]) it was 0%; in the assay with INSRR (setting [1]), 22%; in the assay on INSR (setting [1]), 3%. Further, the “%Inh” value turned out to be 11% in the assay with IRAK1 (setting [1]) and 3% in the assay with IRAK3 (setting [1]).
For the compound `CSc1nn2c(=O)cc(N3CCOCC3)nc2n1Cc1cccc(C(F)(F)F)c1C` [GSK2363608], the “%Inh” value in the assay with GRK7 (setting [1]) is 0%; with GSK3A (setting [2]) it was 26% and 9%; in the assay with GSK3B (setting [2]), 12% and 25%; in the assay on HASPIN (setting [1]), 0%; in the assay with HCK (setting [1]) it was 0%; in the assay with HIPK1 (setting [1]) it was 0%. In addition, the “%Inh” value with HIPK2 (setting [1]) is 0%; in the assay on HIPK3 (setting [2]), 11% and 15%; in the assay on HIPK4 (setting [2]) it was 0% and 18%; in the assay with HPK1 (setting [2]), 24% and 36%; in the assay with HUNK (setting [1]), 0%; in the assay on ICK (setting [2]) it was 0% and 12%. The “%Inh” value in the assay with IGF1R (setting [2]) is 0% and 7%; with IKK-alpha (setting [2]) it was 2% and 3%; in the assay with IKK-beta (setting [2]), 26% and 22%; with IKK-epsilon (setting [2]) it was 0% and 13%; in the assay on INSRR (setting [2]), 0% and 8%; with INSR (setting [2]) it was 6% and 0%. The “%Inh” value was 5% and 21% with IRAK1 (setting [2]); 0% in the assay on IRAK3 (setting [1]).
With `CN1C(=O)C(Nc2ccc(Cl)c(C(=O)O)c2)=C(c2ccc(Cl)cc2)C1=O` [SB-404290], the “%Inh” value in the assay with GRK7 (setting [1]) is on record as 0%; with GSK3A (setting [1]) it was 6%; in the assay with GSK3B (setting [1]), 33%; in the assay on HASPIN (setting [1]), 21%; with HCK (setting [1]) it was 17%; in the assay with HIPK1 (setting [1]), 19%. The “%Inh” value came out at 8% in the assay on HIPK2 (setting [1]); 34% in the assay on HIPK3 (setting [1]); 11% with HIPK4 (setting [1]); 0% in the assay with HPK1 (setting [1]); 32% in the assay on HUNK (setting [1]); 20% in the assay on ICK (setting [1]). In addition, the “%Inh” value in the assay with IGF1R (setting [1]) came to 0%; in the assay on IKK-alpha (setting [1]), 0%; with IKK-beta (setting [1]), 17%; in the assay with IKK-epsilon (setting [1]), 0%; in the assay with INSRR (setting [1]) it was 14%; in the assay on INSR (setting [1]) it was 0%. The “%Inh” value in the assay on IRAK1 (setting [1]) and in the assay on IRAK3 (setting [1]) was 0% in each case.
On to `Cc1csc(-c2nc(Nc3ccncc3)c3ccccc3n2)n1` [GW869640], for which the “%Inh” value in the assay on GRK7 (setting [1]) amounted to 17%; in the assay with GSK3A (setting [1]), 0%; with GSK3B (setting [1]), 46%; in the assay with HASPIN (setting [1]) it was 87%; in the assay on HCK (setting [1]) it was 23%; in the assay with HIPK1 (setting [1]) it was 7%. In addition, the “%Inh” value was found to be 23% in the assay on HIPK2 (setting [1]); 36% with HIPK3 (setting [1]); 7% in the assay on HIPK4 (setting [1]); 3% with HPK1 (setting [1]); 0% with HUNK (setting [1]); 33% with ICK (setting [1]). In addition, the “%Inh” value was found to be 14% in the assay with IGF1R (setting [1]); 48% in the assay on IKK-alpha (setting [1]); 41% in the assay with IKK-beta (setting [1]); 0% in the assay with IKK-epsilon (setting [1]); 11% in the assay on INSRR (setting [1]); 2% with INSR (setting [1]). Also, the “%Inh” value in the assay with IRAK1 (setting [1]) was 12%; in the assay with IRAK3 (setting [1]), 0%.
Turning to `Cc1nnc(-c2ccc3occ(-c4ccc(S(C)=O)cc4)c3c2)[nH]1` (centres unmarked), the “%Inh” value is listed as 6% with GRK7 (setting [1]); 86% in the assay on GSK3A (setting [1]); 75% in the assay with GSK3B (setting [1]); 25% with HASPIN (setting [1]); 0% with HCK (setting [1]); 69% in the assay on HIPK1 (setting [1]). The “%Inh” value came out at 84% with HIPK2 (setting [1]); 81% in the assay with HIPK3 (setting [1]); 36% with HIPK4 (setting [1]); 0% in the assay with HPK1 (setting [1]); 0% with HUNK (setting [1]); 0% in the assay on ICK (setting [1]). The “%Inh” value with IGF1R (setting [1]) was 0%; in the assay on IKK-alpha (setting [1]), 26%; with IKK-beta (setting [1]), 20%; in the assay with IKK-epsilon (setting [1]), 0%; in the assay on INSRR (setting [1]) it was 0%; in the assay with INSR (setting [1]), 4%. The “%Inh” value in the assay on IRAK1 (setting [1]) was determined as 0%; in the assay with IRAK3 (setting [1]), 66%.
Consider `Cc1ccc(NC(=O)Nc2cccc(C(F)(F)F)c2)cc1` [GSK955403], for which the “%Inh” value worked out at 10% in the assay on GRK7 (1 µM); 0% in the assay on GSK3A (1 µM); 0% in the assay with GSK3B (1 µM); 12% in the assay on HASPIN (1 µM); 0% in the assay with HCK (1 µM); 8% with HIPK1 (1 µM). The “%Inh” value in the assay on HIPK2 (1 µM), with HIPK3 (1 µM), in the assay with HIPK4 (1 µM), with HPK1 (1 µM), with HUNK (1 µM) and with ICK (1 µM) was 0% in each case. The “%Inh” value in the assay with IGF1R (1 µM), with IKK-alpha (1 µM), in the assay with IKK-beta (1 µM), in the assay on IKK-epsilon (1 µM), in the assay with INSRR (1 µM) and with INSR (1 µM) was 0% in each case. Moreover, the “%Inh” value was determined as 0% with IRAK1 (1 µM) and 100% with IRAK3 (1 µM).
In the case of `COc1cc2ncnc(Nc3ccc4nc(-c5ccccc5)[nH]c4c3)c2cc1OC.Cl` [GW282450], the “%Inh” value in the assay with GRK7 (setting [1]) is 0%; with GSK3A (setting [1]), 0%; in the assay on GSK3B (setting [1]), 22%; in the assay with HASPIN (setting [1]) it was 0%; in the assay with HCK (setting [1]), 0%; with HIPK1 (setting [1]), 6%. Moreover, the “%Inh” value in the assay with HIPK2 (setting [1]) stood at 0%; with HIPK3 (setting [1]) it was 32%; in the assay with HIPK4 (setting [1]), 35%; in the assay on HPK1 (setting [1]), 1%; in the assay with HUNK (setting [1]) it was 0%; in the assay with ICK (setting [1]), 4%. In addition, the “%Inh” value in the assay with IGF1R (setting [1]) is reported as 6%; in the assay on IKK-alpha (setting [1]) it was 0%; in the assay on IKK-beta (setting [1]) it was 0%; in the assay on IKK-epsilon (setting [1]), 0%; in the assay with INSRR (setting [1]), 0%; in the assay on INSR (setting [1]) it was 94.3%. Also, the “%Inh” value with IRAK1 (setting [1]) is 25%; with IRAK3 (setting [1]), 0%.
With `Cl.NC(=O)c1cccc(Nc2nccc(Nc3ccc(Oc4cccc(Cl)c4)c(Cl)c3)n2)c1` [GW659008], the “%Inh” value in the assay on GRK7 (setting [1]) was found to be 0%; with GSK3A (setting [1]) it was 0%; in the assay on GSK3B (setting [1]), 0%; in the assay on HASPIN (setting [1]), 0%; in the assay on HCK (setting [1]), 72%; with HIPK1 (setting [1]), 0%. Besides, the “%Inh” value with HIPK2 (setting [1]) is on record as 0%; in the assay with HIPK3 (setting [1]), 0%; with HIPK4 (setting [1]), 0%; in the assay on HPK1 (setting [1]) it was 37%; in the assay with HUNK (setting [1]), 0%; in the assay with ICK (setting [1]) it was 85%. Besides, the “%Inh” value in the assay on IGF1R (setting [1]) was determined as 14%; in the assay on IKK-alpha (setting [1]), 3%; in the assay with IKK-beta (setting [1]), 5%; in the assay with IKK-epsilon (setting [1]), 0%; in the assay with INSRR (setting [1]) it was 12%; with INSR (setting [1]) it was 6%. The “%Inh” value in the assay with IRAK1 (setting [1]) came out at 0%; in the assay on IRAK3 (setting [1]) it was 50%.
With `COC(=O)c1c(-c2ccccc2)c2cc(C(=O)O)ccc2c(=O)n1Cc1ccccc1`, the “%Inh” value in the assay with GRK7 (setting [1]) was 0%; with GSK3A (setting [1]), 0%; in the assay on GSK3B (setting [1]) it was 0%; in the assay on HASPIN (setting [1]) it was 31%; in the assay with HCK (setting [1]), 0%; with HIPK1 (setting [1]) it was 14%. For the same compound, the “%Inh” value is on record as 0% with HIPK2 (setting [1]); 0% in the assay with HIPK3 (setting [1]); 0% in the assay with HIPK4 (setting [1]); 0% in the assay on HPK1 (setting [1]); 43% in the assay on HUNK (setting [1]); 0% in the assay with ICK (setting [1]). Also, the “%Inh” value came out at 4% with IGF1R (setting [1]); 0% with IKK-alpha (setting [1]); 0% in the assay on IKK-beta (setting [1]); 0% with IKK-epsilon (setting [1]); 7% with INSRR (setting [1]); 0% with INSR (setting [1]). The “%Inh” value stood at 18% with IRAK1 (setting [1]) and 0% with IRAK3 (setting [1]).
With `COc1ccccc1-c1ccc2c(NC(=O)C3CC3)n[nH]c2n1` [SB-711239], the “%Inh” value with GRK7 (setting [1]) is reported as 0%; in the assay on GSK3A (setting [1]) it was 6%; in the assay on GSK3B (1 µM), 0%; with HASPIN (setting [1]) it was 41%; with HCK (setting [1]), 0%; with HIPK1 (setting [1]), 0%. Moreover, the “%Inh” value with HIPK2 (setting [1]) is 0%; in the assay on HIPK3 (setting [1]) it was 1%; with HIPK4 (setting [1]) it was 0%; in the assay with HPK1 (setting [1]) it was 41%; in the assay on HUNK (setting [1]), 16%; in the assay with ICK (setting [1]), 0%. Besides, the “%Inh” value in the assay with IGF1R (setting [1]) was 0%; in the assay with IKK-alpha (setting [1]), 64%; in the assay on IKK-beta (setting [1]), 0%; in the assay with IKK-epsilon (setting [1]) it was 24%; in the assay with INSRR (setting [1]) it was 1%; with INSR (setting [1]), 0%. Also, the “%Inh” value with IRAK1 (setting [1]) turned out to be 15%; in the assay on IRAK3 (setting [1]) it was 9%.
